# Measurements reported in PubChem BioAssay AID2685 (National Center for Advancing Translational Sciences (NCATS), 2010).
# Out of some 320,000 compounds screened, about 2,100 (0.66%) were called active. Not shown: some 53% with an inconclusive outcome. Calls come from the whole dose curve; as a rule, active = well fitted inhibition curve with a large enough effect in the signal ratio, with a control signal flat (not every such curve was filed as active); inconclusive = small, poorly fitted or top-dose-only effect, or effect the other way, or a change in a side signal; inactive = flat fitted curve, though single readings scatter; the % refers to the signal ratio. This excerpt belongs to a sample that is enriched for actives.
# Experiment: qHTS Assay for Lipid Storage Modulators in Drosophila S3 Cells;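 for cell number change: cells counted by Cell Tracker Red CMTPX staining in the red channel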; for lipid storage change, negative = inhibition: % is set by controls: 0 for no effect and ±100 for the full control effect
# Conditions: BODIPY lipid droplet fluorescence, 18-24 h, cells fed with added oleic acid; cell number change: measured here: cell count max response; series mostly up to 46.1 µM
# How it was run: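 Drosophila S3 cells loaded with oleic acid (400 uM, as added) and compounds at several concentrations; lipid droplets imaged by 488-nm laser-scanning cytometry, 500–530 nm intensity and object ratio to cell channel. Percent activity normalized to 20 uM Triacsin C.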
# Potency is the fitted concentration of half-maximal effect.
Structure (SMILES),Potency,cell number change [%],"lipid storage change, negative = inhibition"
CCOC(=O)c1[nH]c2ccc(Cl)cc2c1NC(=O)c1nonc1C,inactive,-14.5,
CC(=O)NC(Cc1ccc(C)cc1)C(=O)NC1CCN(C(=O)NCc2ccccc2)CC1 (centres undefined),inactive,13.3,
Cc1ccccc1OCCC(=O)Nc1ccccc1C(=O)N1CCCCC1,5.8 µM (active),-4.28,
CCN1CCN(C(C)C(=O)Nc2c(C)n(C)n(-c3ccccc3)c2=O)CC1 (centres undefined),inactive,-2.1,
NNC(=O)c1csc(-c2ncc(C(F)(F)F)cc2Cl)n1,inactive,17.7,
Cc1csc(NC(=O)c2ccc(S(=O)(=O)N3CCCC3)cc2)n1,inactive,5.75,
COc1ccc(CN(CC(=O)NC2CCCC2)C(=O)CCC(=O)Nc2nc(C)cs2)cc1,4.61 µM (active),2.99,
CCNC(=O)C(=O)Nc1cc2c3c(c1)CCN3C(=O)CC2,6.51 µM (active),-2.95,
O=C(Nc1ccc(NC(=O)c2ccc(Cl)c(S(=O)(=O)N3CCOCC3)c2)cc1)c1ccccc1,inactive,,
COc1ccc(CN2CCOCCOCCN(Cc3ccc(OC)cc3)CCOCCOCC2)cc1,inactive,16,
O=C1NC(=O)C(CC(=O)N(Cc2ccco2)C2(C(=O)NC3CCCC3)CCCCC2)N1 (centres undefined),inactive,,
CC1=C(C(=O)OC(C)C)C(c2ccccc2)NC(=O)N1C (centres undefined),inactive,,
Cc1cc(=O)n2nc(N3CCCC(C(=O)NCc4ccccc4C)C3)sc2n1 (centres undefined),inactive,0.288,
CCOCCCNC(=O)C1CCCN1C(=O)NC1CCCCC1 (centres undefined),20.6 µM (active),-3.91,
Cc1nn(Cc2ccc(Cl)cc2)c(C)c1NC(=O)C1CC=CCC1C(=O)O (centres undefined),inactive,2.56,
Cc1ccc(C(=O)Nc2ccc(C(=O)N/N=C/c3cccnc3)cc2)cc1,inactive,17.5,
COc1ccccc1NC(=O)CCNS(=O)(=O)c1ccc2c(c1)CC(C)N2C(=O)C1CC1 (centres undefined),inactive,3.62,
O=C(NCCN1CCOCC1)c1cccc(S(=O)(=O)N2CCCC2)c1,inactive,2.89,
COC(=O)CNC(=O)C12CC3(C)CC(C)(CC(C)(C3)C1)C2,inactive,-2.27,
C=CCNC(=O)/C(=C\c1ccc([N+](=O)[O-])cc1)NC(C)=O,inactive,,
Cc1cccc(NC(=O)NC(C)C(c2ccccc2)N2CCN(C)CC2)c1 (centres undefined),inactive,-13.4,
CC(=O)c1ccc(CC2SC(N)=NC2=O)cc1 (centres undefined),inactive,-4.99,
O=C(c1ccc(C#CC2(O)CCCCC2)cc1)N1CCOCC1,inactive,5.75,

Structure (SMILES),Potency,cell number change [%],"lipid storage change, negative = inhibition"
O=C(CN1CCN(S(=O)(=O)c2ccccc2)CC1)Nc1ccc(Cl)c([N+](=O)[O-])c1,inactive,22,
CCCCc1nc2ccccc2c(=O)n1NC(=O)c1c(O)c2ccccc2n(C)c1=O,inactive,-2.66,
N#CC[C@H](Cc1ccccc1)N1CC[C@@H](NC(=O)OCc2ccccc2)CCC1=O,inactive,8.98,
CCN(CC)S(=O)(=O)c1ccc(N2CCOCC2)c(NC(=O)CN2C(=O)NC(C)(c3ccccc3)C2=O)c1 (centres undefined),inactive,,
CC(C)NC(=O)[C@]1(C)CCC[C@@]2(C)C3CC[C@@]4(C)C[C@]3(CCC21)CC4=O (some centres undefined),inactive,-16.5,
CC(C)Oc1ccc(S(=O)(=O)N2CCOCC2)cc1NC(=O)C1CCCCC1,inactive,17,
O=C(c1ccc(F)cc1)C1CCN(Cc2ccc(F)cc2)CC1,inactive,16.1,
O=C(Nc1cccc(-c2cccc(Cl)c2)c1)C1CCN(CC2CCOC2)CC1 (centres undefined),inactive,26.5,
Cc1nc2c(sc3nc(N4CCOCC4)c4c(c32)CC(C)(C)OC4)c(-c2ccccc2)c1C(=O)O,inactive,21,
COc1ccc(/C=C/C(=O)N2CCNC(=O)C2)c(OC)c1,inactive,,
COCCN=c1scc(-c2ccc3c(c2)NC(=O)CO3)n1/N=C(\C)c1ccc(O)cc1,inactive,3.12,
COCCC(=O)N1CCC(Oc2ccc(C(=O)NCc3cc(C)n(C)n3)cc2)CC1,inactive,-14.5,
COC(=O)c1ccc(-c2ccc(/C=N/N3C(=O)C4C5C=CC(C6CC56)C4C3=O)o2)cc1 (centres undefined),20.6 µM (active),4.78,
COc1ccc(N(C(=O)c2snc(C(N)=O)c2N)C(C(=O)NC2CCCCC2)c2ccc(F)cc2)c(OC)c1 (centres undefined),13 µM (active),,
CCN1CCc2c(sc(NC(=O)c3ccc4ccccc4c3)c2C(N)=O)C1,,-8.56,-25.3% [at 0.369 µM] (inactive)
O=C(c1cc(COc2ccc3ncccc3c2)on1)N1CCCC1,7.31 µM (active),-24,
CNC(=S)N(CCCn1ccnc1)Cc1c(F)cccc1Cl,3.26 µM (active),21.2,
Cc1ccc(-c2nc(NC(=O)c3nn(C)cc3[N+](=O)[O-])sc2C)cc1,inactive,27.2,
O=c1oc2ccccc2c(N2CCCCC2)c1CN1CCCC1,inactive,20.3,
O=C(NCCCN1CCOCC1)C(=O)NCCc1ccccc1,inactive,-0.52,
CN(C)c1ccc(/C=C/C(=O)c2ccccc2O)cc1,inactive,,
CC(=O)c1cccc(OCC(=O)Nc2cc(S(=O)(=O)N3CCOCC3)ccc2N2CCCC2)c1,inactive,-28.5,
O=C(CSc1nc2ccccc2nc1N1CCCC1)Nc1ccc(F)cc1,inactive,7.49,

Structure (SMILES),Potency,cell number change [%],"lipid storage change, negative = inhibition"
COc1ccc2[nH]c(=O)c(CNc3ccc(C)cc3C)cc2c1,inactive,-6.94,
O=C(Nc1ccc(F)cc1)N1CCOCC1,20.6 µM (active),-6.86,
O=c1[nH]c2ccccc2nc1Cc1ccccc1,inactive,-29.6,
CCN1C(=O)[C@@H]2[C@@H](c3ccc(-c4ccccc4)cc3)N3CCCC[C@@]3(C(=O)OC)[C@@H]2C1=O,inactive,15.8,
COC(=O)COc1ccc(S(=O)(=O)N2CCCCCC2)cc1,inactive,19.9,
Cc1cc(=O)n2nc(N3CCCC(C(=O)N4CCN(C)CC4)C3)sc2n1 (centres undefined),inactive,-3.39,
CCCCN1C(=O)/C(=C/C=C2/CC(C)(C)CN2C)SC1=S,9.2 µM (active),0.528,
CCN(CC)CCNC(=O)c1ccccc1N,23.1 µM (active),-10.7,
CCC(=O)Nc1ccc(S(=O)(=O)Nc2c(NC)c3ccccc3oc2=O)cc1,18.4 µM (active),8.07,
Cc1oc2c(c1C(=O)NC(Cc1c[nH]c3ccccc13)C(=O)O)CCCC2 (centres undefined),inactive,18,
CC(=O)OCC(=O)[C@@]1(O)CC[C@H]2[C@@H]3CCC4=CC(=O)CC[C@]4(C)[C@H]3C(=O)C[C@@]21C,inactive,11.1,
O=Cc1ccccc1OS(=O)(=O)c1ccccc1,inactive,-9.79,
COc1ccc(CSc2nnc(CNS(C)(=O)=O)o2)cc1,inactive,8.09,
CCCN1CCN(C(=O)C2CCN(c3ncnc4c3nc3n4CCCCC3)CC2)CC1,inactive,-18.8,
CCCCCC(=O)Nc1cc(S(=O)(=O)N2CCCCC2)ccc1N1CCOCC1,inactive,-1.56,
COc1cccc(-c2nc3c(c(SCC(=O)N4CCOCC4)n2)Cc2c(CO)cnc(C)c2O3)c1,0.651 µM (active),,
O=C(O)c1ccc(OCCn2ccnc2)cc1,inactive,11.3,
COc1cccc(NC(=S)Nc2cc(C(=O)O)ccc2N2CC3CC(C2)c2cccc(=O)n2C3)c1 (centres undefined),inactive,-20.1,
COc1ccc([C@@H]2C[C@@H](c3ccccc3)Oc3cc(OC)c(OC)c(OC)c32)cc1,inactive,-1.66,
CCOc1ccccc1NC(=O)Cn1c(=O)oc2cc(Cl)ccc21,inactive,6.12,
COc1ccc(C2CC3(CC(C)(C)NC(=S)N3)Oc3cc(O)cc(C)c32)cc1 (centres undefined),inactive,-1.84,
O=C(NCc1nc2ccccc2[nH]1)c1c(F)c(F)c(F)c(F)c1F,inactive,-0.311,
CC12CN3CCN(CC(C3)C1(O)CN1CCCCC1)C2 (centres undefined),inactive,-4.02,

Structure (SMILES),Potency,cell number change [%],"lipid storage change, negative = inhibition"
CC(C)N(Cc1nc(-c2ccccc2)no1)C(=O)C(C)(C)C,inactive,,
CC(C)(C)c1ccc(S(=O)(=O)/N=C2\C=C(NS(=O)(=O)c3ccccc3)C(=O)c3ccccc32)cc1,inactive,-1.8,
Cc1cc(Br)cc2c1NC(=O)C2(O)CC(=O)c1ccco1 (centres undefined),,3.68,9.35% [at 9.22 µM] (inactive)
Cc1cc(C)nc(SCC(=O)N/N=C/c2cccc([N+](=O)[O-])c2)n1,inactive,0.279,
Cc1cc(S(=O)(=O)NCc2ccccc2)ccc1OCC(=O)NCc1ccccn1,5.17 µM (active),6.72,
CCS(=O)(=O)N1CCN(C(=O)c2cccc3ccccc23)CC1,inactive,17.9,
CC(C)c1cccc(C2=CC(=O)C[C@H](c3ccc(F)cc3)C2)c1,inactive,-1.84,
O=C(O)CCCCCNc1nc2ncn(Cc3ccccc3)c2c(=O)[nH]1,32.6 µM (active),-20,
C=CCSc1nc(O)c(CC)c(=O)n1C(C)CC (centres undefined),inactive,-4.8,
CC(=O)N1CCN(c2ccc(NC(=O)c3ccco3)cc2)CC1,inactive,-9.52,
Cn1c(=O)c(C(=O)NNC(=O)c2ccccc2F)c(O)c2ccccc21,inactive,13,
CS(=O)(=O)c1ncc(Cl)c(C(=O)Nc2ccc(OC(F)F)cc2)n1,18.4 µM (active),-13.9,
COc1ccc(C(=O)OCCc2sc[n+](CC(=O)c3ccccc3)c2C)cc1,inactive,15.7,
COc1ccc(/C=C(\NC(=O)c2ccc(OC)cc2)C(=O)Nc2ccc(C(=O)O)cc2)cc1,inactive,11.1,
Cc1cc(NC(=O)CSc2nc(=O)n3cc(Cl)ccc3n2)no1,,13.5,0.863% [at 0.0737 µM] (inactive)
CCN(CC)C(=O)C1CCN(S(=O)(=O)c2ccc(-n3cnnn3)cc2)CC1,inactive,1.39,
O=C(COC(=O)c1cc2ccccc2o1)c1ccccc1,inactive,-6.43,
CCCCC1CCC(C(=O)N(C)CC(=O)Nc2cccc(F)c2)CC1 (centres undefined),0.651 µM (active),20.8,
CCc1c(C)sc(NC(=O)Cc2ccccc2OC)c1C(=O)N1CCOCC1,inactive,-8.21,
CC(=O)N1N=C(c2ccccc2)OC12CCCC2,inactive,3.13,
O=C(NCC(c1ccccc1Cl)N1CCCC1)C1CCN(C(=O)Nc2ccccc2)CC1 (centres undefined),6.51 µM (active),-29.1,
O=C1CCCC(=O)N1c1ccc(N2CCN(c3ccccc3)CC2)c([N+](=O)[O-])c1,inactive,-1.18,
O=C(c1cc(=O)c2cc(Cl)ccc2o1)N1CCN(Cc2ccccc2)CC1,inactive,10.7,
